Results published in PubChem BioAssay (NCI).
This is part of a sample that, as a whole, favours compounds with a hit. Of some 83,000 tested, about 20% had one in any assay.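 A percent growth of 40 corresponds to 60% growth inhibition; 0 means no net growth; -100 means all cells died. Active threshold: below 10.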 Active and inactive are the calls of the source.

Experiments:
Experiment in all cases: NCI-60 one-dose screen, 48 h (100 = growth as untreated, 0 = no growth, -100 = all killed)
Settings in all cases: 10 µM unless noted
[1] = test system: SK-MEL-2 melanoma
[2] = test system: EKVX NSCLC
[3] = test system: UO-31 renal
[4] = test system: TK-10 renal
[5] = test system: ACHN renal
[6] = test system: CAKI-1 renal
[7] = test system: A498 renal
[8] = test system: CCRF-CEM leukemia
[9] = test system: MOLT-4 leukemia
[10] = test system: SN12C renal

Measured: growth

COc1cc(/C=C/c2cc(/C=C/c3ccc(O)c(OC)c3)n(-c3ccc(Cl)cc3)c(=O)n2)ccc1O
inactive: [1] 92.6% | [2] 78.1% | [3] 64.9% | [4] 118% | [5] 83.1% | [6] 92.9% | [7] 102% | [8] 44.2% | [9] 43%

Cc1cc(N2CCCCC2)nc(N(CCNc2ccnc3cc(Cl)ccc23)Cc2ccco2)n1
inactive: [1] 76.4% | [2] 64.8% | [10] 24% | [3] 40.6% | [4] 68.5% | [5] 27.8% | [7] 61.3% | [8] 10.2%
active: [9] 0.376%

O=S(=O)(NCCCNc1cc(-c2cn(-c3ccccc3)nc2-c2cccc(O)c2)ccn1)c1ccc(F)cc1
inactive: [1] 44.7% | [2] 51.2% | [3] 21.9% | [4] 50.6% | [5] 32.8% | [6] 41.4% | [7] 34.3% | [8] 19.4% | [9] 18.8%

S=c1[nH]nc2ccccn12
inactive: [1] 95.3% | [2] 102% | [3] 87.7% | [4] 85.7% | [5] 102% | [6] 102% | [7] 100% | [8] 101% | [9] 80.7%

OCC1OC(n2cnc3c(Cl)ncnc32)CC1O (configuration not stated)
inactive: [1] 108% | [2] 113% | [3] 76.9% | [4] 106% | [5] 95.6% | [6] 94.1% | [7] 106% | [8] 98.2% | [9] 91.9%

O=Cc1nc2ccccc2[nH]1
inactive: [1] 101% | [2] 94.5% | [3] 75.9% | [4] 97% | [5] 106% | [6] 93.2% | [7] 105% | [8] 99.8% | [9] 95.4%

COC1=C(Br)C(=O)C(OC)=C(Br)C1=O
inactive: [1] 119% | [2] 105% | [3] 93.3% | [4] 95.7% | [5] 104% | [6] 98.9% | [7] 128%
active: [8] -12.3%

COc1cnc2c(c1)C(=O)c1c-2n(CCCNC2=NCCS2)c(=O)c2cc([N+](=O)[O-])ccc12
inactive: [1] 73.1% | [10] 13.5% | [6] 13.3%
active: [3] -71% | [4] -89.2% | [5] -77.8% | [7] -36% | [8] -10.9%

COc1ccc(-c2nc3ccccn3c2-c2nc3ccc(Cl)cc3[nH]2)cc1
inactive: [1] 97.5% | [10] 97.3% | [3] 97.6% | [4] 103% | [5] 86.3% | [6] 93.2% | [7] 91.9%

Nc1c(C(=O)Nc2cccc(Br)c2)sc2nc3c(cc12)C(=O)CCC3
inactive: [1] 30.8% | [10] 45.2% | [3] 56.9% | [4] 69% | [5] 58.8% | [6] 64%
active: [7] -3.99%

O=c1c(CNc2ccc(S(=O)(=O)Nc3nccs3)cc2)coc2ccccc12
inactive: [1] 98.1% | [10] 99.1% | [3] 82.2% | [4] 103% | [5] 94.2% | [6] 98.5% | [7] 112%

Cn1cc(-c2csc(-c3cn(CCN)c4ccc(F)cc34)n2)c2cccnc21
inactive: [1] 93.3% | [2] 55.9% | [3] 58.3% | [4] 121% | [5] 60.9% | [7] 82.4% | [8] 34.3% | [9] 12.1%

CN(C)c1cccc2[nH]c(-c3[nH]ncc3Nc3ccnc(N)n3)nc12
active: [1] -60.4% | [10] -7.45% | [3] -9.8% | [4] -30.1% | [5] -1.92% | [6] -45.9% | [7] -79.4% | [8] 1.73%

COc1ccc(-c2cc(/C=C/C(=O)c3ccc(OC)c(OC)c3)[nH]n2)cc1
inactive: [1] 69.2% | [10] 17.6% | [3] 36.4% | [4] 31.4% | [5] 29.8% | [6] 62.8%
active: [7] -4.05%

O=C1NC(=Nc2ccc(S(=O)(=O)Nc3nccs3)cc2)S/C1=C\c1coc2ccccc2c1=O
inactive: [1] 133% | [10] 95.3% | [3] 82.6% | [4] 133% | [5] 98.6% | [6] 103% | [7] 101%

COc1ccc2c(c1)C/C(=C\c1cc(-c3cc(OC)c(OC)c(OC)c3)n[nH]1)C2=O
inactive: [1] 94.7% | [10] 92.8% | [3] 76.6% | [4] 111% | [5] 81.7% | [6] 84.3% | [7] 87.4%

C=COCCCCCCCCCCCCCCCCCC
inactive: [1] 111% | [10] 88.4% | [3] 124% | [4] 101% | [5] 108% | [6] 99.7% | [7] 92.7% | [8] 91.5%

c1ccc2[nH]c(-c3cc(-c4ccc5c(c4)OCO5)n[nH]3)nc2c1
inactive: [1] 41% | [10] 62.9% | [3] 66.7% | [4] 86% | [5] 45.6% | [6] 55.1% | [7] 71.8%

COc1cccc(-c2nn(-c3ccccc3)cc2-c2ccnc(NCCNS(=O)(=O)c3ccc(Cl)cc3)c2)c1
active: [9] 1.18%
inactive: [1] 13.4% | [10] 33.9% | [3] 15.8% | [4] 41.5% | [5] 26.6% | [6] 32.2% | [7] 45.9% | [8] 15.3%

Clc1cc(Cl)cc(Nc2ccc3c(OCCCN4CCOCC4)cccc3n2)c1
inactive: [1] 87.8% | [10] 76.1% | [3] 28.6% | [4] 80.5% | [5] 49.9% | [6] 56.6% | [7] 59.8% | [8] 29.5% | [9] 22.5%

COc1cc(-c2cc(-c3nc4ccccc4[nH]3)[nH]n2)cc(OC)c1OC
inactive: [1] 47.4% | [10] 65.8% | [3] 39.8% | [4] 70.3% | [5] 39.3% | [6] 38.8% | [7] 17.2%

O=c1c(CNc2ccc(S(=O)(=O)Nc3ncccn3)cc2)coc2ccccc12
inactive: [1] 95.9% | [10] 90.1% | [3] 74.9% | [4] 106% | [5] 89.9% | [6] 130% | [7] 102%

COc1ccc2nc(-c3c(-c4ccccc4)nc4ncccn34)[nH]c2c1
inactive: [1] 113% | [10] 104% | [3] 108% | [4] 109% | [5] 90.4% | [6] 103% | [7] 86.6%

COc1ccc(-c2cc(/C=C/C(=O)c3ccc(N)cc3)[nH]n2)cc1
inactive: [1] 22.4% | [10] 18.4% | [3] 39.6% | [4] 41.8% | [5] 26.9% | [6] 38.7%
active: [7] -16.8%

COc1cc(C(=O)/C=C/c2cc(-c3ccc4c(c3)OCO4)n[nH]2)cc(OC)c1OC
active: [7] 4.49%
inactive: [1] 84.7% | [10] 25.7% | [3] 39.4% | [4] 67% | [5] 42.7% | [6] 66.3%

COc1ccc(-c2nc3ncccn3c2-c2nc3ccc(Br)cc3[nH]2)cc1
inactive: [1] 83.5% | [10] 89% | [3] 84.4% | [4] 101% | [5] 88.6% | [6] 93.7% | [7] 75.5%

Clc1ccccc1-c1nc(Nc2nc3ccccc3s2)nc(C(Cl)(Cl)Cl)n1
active: [5] 6.55%
inactive: [1] 85.9% | [10] 82.6% | [3] 14.3% | [4] 84.1% | [6] 20.9% | [7] 58.3% | [8] 92.5% | [9] 86.3%

CC(=O)O[C@H]1CC[C@@]2(C)[C@@H](CC[C@@H]3[C@@H]2CC(=O)[C@@]2(C)[C@H]3C[C@@H](C3CCCC3=O)[C@@H]2C(C)=O)C1 (some centres not stated)
inactive: [1] 111% | [10] 84.4% | [3] 88.3% | [4] 106% | [5] 107% | [6] 114% | [7] 97.1% | [8] 92.9% | [9] 86.1%

O=c1[nH]c(=S)[nH]c2nc[nH]c12
inactive: [1] 117% | [10] 96.2% | [3] 62.7% | [4] 113% | [5] 104% | [6] 108% | [7] 93.4% | [8] 106% | [9] 97.8%

CCCCCCCC(=O)SCC/C=C/[C@@H]1CC(=O)NCc2cccc(n2)CN(Cc2ccc3ccccc3c2)CC(=O)N[C@@H](C(C)C)C(=O)O1
inactive: [1] 56.5% | [10] 57.1% | [3] 36.4% | [4] 21.6% | [5] 34.7% | [6] 35.8% | [8] 15.6%
active: [7] 0.931% | [9] 2.35%

COc1ccc2nc(-c3cc(-c4cc(OC)c(OC)c(OC)c4)n[nH]3)[nH]c2c1
active: [1] -29.9% | [3] -1.85%
inactive: [10] 21% | [4] 31.7% | [5] 21.5% | [6] 26.8% | [7] 15.5%

COc1cc2c(cc1OC)C(=O)/C(=C/c1cc(-c3ccc4c(c3)OCO4)n[nH]1)C2
inactive: [1] 81.3% | [6] 56.4% | [7] 25.8%
active: [10] 6.08% | [3] -72.6% | [4] -9.8% | [5] -7.41%

CN(CSc1ccc(Cl)cc1)c1ccc(CSc2ccc(Cl)cc2)cc1
inactive: [1] 78.1% | [10] 36.9% | [3] 26.6% | [4] 87.1% | [5] 87.4% | [6] 44.7% | [7] 71.8%
active: [8] 6.37% | [9] 8.87%
